Assay results published in PubChem BioAssay AID720540 (National Center for Advancing Translational Sciences (NCATS), 2013).
Hit rate of the full screen: of about 1,300 compounds, about 460 (35%) were called active. About 39% were inconclusive and are not listed. The call rests on the fitted dose curve; in most records, active means well fitted inhibition curve with a large enough effect; inconclusive means small, poorly fitted or top-dose-only effect; inactive means flat fitted curve, though single readings scatter. The list shows a part of the results.

Biological target: Protein phosphatase EYA2 (Homo sapiens) (UniProt O00167)
Sequence (O00167 whole entry, looked up): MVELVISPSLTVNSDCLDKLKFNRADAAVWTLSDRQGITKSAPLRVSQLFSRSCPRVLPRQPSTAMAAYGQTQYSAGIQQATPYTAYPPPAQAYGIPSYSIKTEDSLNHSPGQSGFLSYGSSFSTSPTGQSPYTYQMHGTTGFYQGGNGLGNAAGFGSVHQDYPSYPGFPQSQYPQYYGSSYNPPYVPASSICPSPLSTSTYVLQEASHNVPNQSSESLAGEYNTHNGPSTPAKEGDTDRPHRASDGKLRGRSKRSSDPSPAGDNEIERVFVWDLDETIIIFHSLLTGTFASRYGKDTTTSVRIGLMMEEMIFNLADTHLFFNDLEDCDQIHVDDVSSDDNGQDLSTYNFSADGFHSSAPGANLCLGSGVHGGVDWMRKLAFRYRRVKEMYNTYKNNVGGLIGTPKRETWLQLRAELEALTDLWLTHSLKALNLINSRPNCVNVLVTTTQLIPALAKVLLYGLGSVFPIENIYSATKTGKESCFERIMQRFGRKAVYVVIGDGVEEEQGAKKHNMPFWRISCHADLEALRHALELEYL
Test: qHTS for Inhibitors of the Phosphatase Activity of Eya2: Confirmatory Assay for Cherry-picked Compounds; further: nearly all actives have a fitted effect of over 65% in size
Settings: purified EYA2 phosphatase activity, qHTS confirmation; series mostly up to 46.1 µM
Method in brief: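 Eya2 (0.2 uM working solution) preincubated 10 min at room temperature with compound in pH 7.5 HEPES buffer with MgCl2, BSA, DTT. OMFP added (50 uM working solution), 10 min more; fluorescence 485/525 nm, normalized to EGTA and DMSO.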
Potency means the concentration at half of the fitted maximal effect.

Potency, inactive:
CC1=C(/C=C/C(C)=C/C=C/C(C)=C/C(=O)Nc2ccc(O)cc2)C(C)(C)CCC1
O=c1cc2ncc(-n3cc([N+](=O)[O-])cn3)cn2[nH]1
COc1cccc(N2CCN(c3ccc4nnc(CCC(=O)Nc5cccc(C(C)=O)c5)n4n3)CC2)c1
Cc1nn2c(c1-c1ccccc1)NC1=C(C(=O)CCC1)C2c1ccccc1 (configuration not stated)
CCn1c(C)cc(/C=C2/SC(=O)N(C(C)C(=O)OC)C2=O)c1C (configuration not stated)
CSc1cccc(NC(=O)CCCOc2cc(=O)n(C)c3ccccc23)c1
C/C(N)=C(/C#N)C(=O)CSc1nnc(Nc2cccc(C)c2)s1
OC(COc1ccc2cc(Br)ccc2c1)Cn1ccnc1 (configuration not stated)
O=C(Cc1cccs1)Nc1ccc2c(c1)C(=O)OC2
CC1CCN(CC2C(=O)O[C@@H]3C[C@@]4(C)CCC[C@H](C)C4=C[C@H]23)CC(C)(C)C1 (some centres not stated)
COc1ccc(/C=C/C(=O)Nc2ccc3nc4n(c(=O)c3c2)CCCC4)cc1
Cn1c(=O)n(CCO)c(=O)c2c1nc(Br)n2Cc1ccccc1
Cc1cccn2c(=O)c3cc(S(=O)(=O)c4ccc(F)cc4)c(=N)n(Cc4ccco4)c3nc12
CCOc1ccc2[nH]c3nc(SCC(=O)NC4CCCC4)nnc3c2c1
O=C(C[n+]1ccccc1)c1ccc(O)c(O)c1
Cc1c(C(=O)O)cccc1-c1ccc(/C=C2\SC(=O)NC2=O)o1
CN(C)c1ccc(-c2ccnc3c2CC(C)(C(=O)NCCC(F)(F)F)O3)cc1 (configuration not stated)
NC(=O)c1nc(C(=O)N2CCCCC2)c2ccccc2n1
O=C(CSc1ccc2c(c1)OCCO2)Nc1ccc2c(c1)OCO2
COc1ccc(CC(CC(=O)O)C(=O)Nc2ccc(Cl)c(Cl)c2)cc1 (configuration not stated)
Oc1ccc(-c2nc3c4c(ncn3n2)-c2ccccc2CC42CCCC2)cc1
COc1ccc(C(=O)N2CCOCC2)cc1S(=O)(=O)N1CCCc2ccccc21
CCOc1ccc2nc(N3CCCC(C(=O)N4CCN(CC)CC4)C3)sc2c1 (configuration not stated)
Cc1ccccc1NC(=O)C1CCN(C(=O)N2CCOc3ccccc32)CC1
O=C(Oc1ccc(Cl)c2cccnc12)C12CC3CC(CC(C3)C1)C2
COc1ccc(N(CC(=O)Nc2cccc(C(C)=O)c2)S(=O)(=O)c2ccc(NC(C)=O)cc2)cc1
COc1ccc(CCNC(=O)C(=O)NCc2cccs2)cc1OC
Cc1nc([N+](=O)[O-])cn1CC(O)c1ccc2c(c1)OCO2 (configuration not stated)
CC1CN(C(=O)c2cc(S(=O)(=O)N(C)c3ccc(F)cc3)ccc2Cl)CC(C)O1 (configuration not stated)
CCN(CC)C(=O)c1ccc(O)c(OC)c1
CCOc1ccccc1O[C@H](c1ccccc1)[C@H]1CNCCO1
COc1ccc(-c2nc(N)ncc2-c2csc(C)n2)c(O)c1
Cc1ccc(N=Cc2cccc(O)c2O)c(C)c1
COC(=O)c1sc2cc(C(F)(F)F)cnc2c1-c1cccnc1
CCC(=O)NC(=S)Nc1ccc(NC(=O)COc2ccc([N+](=O)[O-])cc2)cc1
O=S(=O)(c1ccc(Cl)s1)N1CCc2ccccc2C1
CC(C)[C@H](NC(=O)c1ccccc1)C(=O)NC1CCCCCCC1
O=C(Cn1ccc(=O)[nH]c1=O)Nc1nccs1
Cn1c(=O)c2[nH]c(COc3ccccc3)nc2n(C)c1=O
Cc1ccc(O)c(C(=O)c2cnc3c(c2)c(-c2ccc(F)cc2)c(C#N)c(=O)n3C)c1

Potency, active:
CN(C)c1ccc(C=C2C=Cc3ccccc32)cc1 3.79 µM
Cc1cc(C)c2c(/C=C/c3ccc(N(C)C)cc3)ccnc2c1 9.53 µM
Cc1cc(Nc2ccccc2C(=O)O)n(-c2cccc(Cl)c2)n1 6.75 µM
COc1ccc(N2CCN(Cc3ccc(Br)s3)CC2)cc1 10.7 µM
Cc1c(CC(=O)NCC(=O)O)c(=O)oc2cc3occ(-c4ccccc4)c3cc12 16.9 µM
CC(=O)Oc1cccc(C(=O)Nc2cccc(C(=O)Nc3ccccc3C(=O)O)c2)c1 15.1 µM
COc1cccc2c1C(=O)/C(=C/c1ccc(N(C)C)cc1)C2 4.26 µM
CSCCC(=O)Nc1nc(-c2ccccn2)cs1 19 µM
CCN(CC)c1ccc(/C=C2\CCC(/C=C(\C#N)C(=O)Nc3ccccc3F)=C2N2CCOCC2)cc1 3.01 µM
C/C=C/c1ccc(OCCSc2nc(C)cc(=O)[nH]2)c(OC)c1 13.5 µM
Nc1nc2c(c(=O)[nH]1)C(c1ccccc1)C1=C(N2)c2ccccc2C1=O (configuration not stated) 1.69 µM
CCCSC1=N/C(=C\C=C\c2ccco2)C(=O)S1 9.53 µM
CCC(=O)NC(c1cccs1)c1cc(Cl)c2cccnc2c1O (configuration not stated) 1.51 µM
O=c1nc2c(O)cccn2c2c1c(=O)[nH]c1ccccc12 4.26 µM
COc1ccc(-c2nnc(NC(=O)c3ccc(S(=O)(=O)N(C)CC4CCCO4)cc3)o2)c(OC)c1 (configuration not stated) 21.3 µM
O=C(O)CCN1C(=O)/C(=C/c2ccc(-c3nc4ccccc4s3)o2)SC1=S 3.79 µM
C#Cc1cccc(NC(=O)CSc2nnc(-c3ccc(C(F)(F)F)cn3)o2)c1 15.1 µM
COc1ccc(Nc2cc3n(c(=O)n2)CCc2cc(OC)c(OC)cc2-3)c(C)c1 15.1 µM
CNc1ccc(/C=C2\C=Cc3ccccc32)cc1OC 7.57 µM
CCN(C)c1ccc(/C=C/c2ccnc3ccccc23)cc1 21.3 µM
COc1ccc(/C=C(/C#N)C(=O)Nc2ccc(O)cc2)cc1C(=O)O 9.53 µM
C/C(=C1/C=Nc2ccccc21)c1ccc(N(C)C)cc1 19 µM
CC1=NN(c2ccccc2)C(=O)/C1=C\C=C1/N(C)c2ccccc2C1(C)C 7.57 µM
O=C(CSc1nnc2c3ccccc3c3ccccc3c2n1)Nc1ccccc1F 7.57 µM
Oc1ccccc1C=NC1CCCCC1N=Cc1ccccc1O (configuration not stated) 19 µM
O=C(Oc1ccc(C(=S)N2CCOCC2)cc1)c1ccccc1[N+](=O)[O-] 13.5 µM
COC(=O)c1ccccc1NC1=C/C(=N\S(=O)(=O)c2cccs2)c2ccccc2C1=O 1.69 µM
N[C@@H](Cc1cnc[nH]1)C(=O)Nc1ccc2ccccc2c1 21.3 µM
O=c1c(CO)cc(CO)cc(CO)c1O 5.36 µM
COC(=O)c1ccc(OC(=O)c2cccs2)cc1 10.7 µM
Oc1c(C(c2ccc(Cl)cc2)N2CCCC2)cc(Cl)c2cccnc12 (configuration not stated) 6.75 µM
CCN(CC)c1ccc(NC(=S)NC(=O)c2cccs2)cc1 13.5 µM
COc1cc2nc(/C=C/c3ccc(N(C)C)cc3)sc2cc1SC 19 µM
CCOC(=O)/C(C#N)=C/c1ccc(OC(=O)c2ccccn2)cc1 8.49 µM
O=C(c1cccc(S(=O)(=O)Nc2ccccc2Cl)c1)N1CCN(c2ccccc2O)CC1 19 µM
C[N+](C)(CCCCCI)c1ccc(/C=C/c2nc3ccccc3s2)cc1 13.5 µM
O=C1C(=Cc2ccco2)CCC1=Cc1ccco1 4.78 µM
COc1ccc(Oc2nc(-c3ccccn3)ncc2OC)cc1 19 µM
CN(C)c1ccc(/C=C2\C=Cc3ccccc32)cc1[N+](=O)[O-] 6.75 µM
COC1=C(Nc2ccc(OC)cc2)C(=O)c2ccccc2C1=O 6.01 µM
O=c1[nH][nH]cc1C=Nc1cc(Cl)ccc1O 5.36 µM
O=[N+]([O-])c1ccccc1Nc1nc(-c2cccnc2)cs1 15.1 µM
Cc1cc(/C=C2\C=Cc3ccccc32)ccc1N(C)C 7.57 µM
Cc1ccc(C(=O)Oc2ccc3ccc(=O)oc3c2)cc1 1.9 µM
COc1cc2c(cc1OC)-c1cc(Nc3ccccc3)nc(=O)n1CC2 6.75 µM
COc1cc2[nH]cc(C(=O)NCc3ccccc3)c(=O)c2cc1OC 5.36 µM
CCc1cnc2ccccc2c1/C=C/c1ccc(N(C)C)cc1 7.57 µM
COc1cc(N(C)C)c(OC)cc1/C=C1\C=Cc2ccccc21 5.36 µM
Cc1nnc2sc(SCC(=O)Nc3ccc(Br)cc3)nn2c1=O 4.78 µM
CCC(C)Nc1ccc(NC(C)CC)cc1 (configuration not stated) 0.0953 µM
Cc1cc(C)nc(-n2nc(C)cc2NC(=O)c2cc3ccccc3oc2=O)n1 5.36 µM
O=S(c1cc(Cl)cc(Cl)c1O)c1cc(Cl)cc(Cl)c1O 1.35 µM
COc1ccc(C(=O)/C=C/Nc2ccc(S(=O)(=O)Nc3nc(C)cc(C)n3)cc2)cc1OC 13.5 µM
O=C(Oc1ccc(C(=S)N2CCOCC2)cc1)c1cccc(Cl)c1 8.49 µM
O=C(CSc1ccc(-c2ccccn2)nn1)N1CCCCC1 7.57 µM
Cc1cccc(C)c1Nc1c(-c2ccccn2)nc2ccccn12 7.57 µM
Cc1ccccc1Nc1c(-c2ccccn2)nc2ccccn12 2.39 µM
